Inconclusive results are not listed. Active and inactive are the calls of the source. Unless noted, the call rests on the fitted dose curve; in most records, active means well fitted curve in the direction sought with a large enough effect in the repeat runs; inconclusive means weak or mixed curves; inactive means no such curve, though single readings can be large; an effect the other way counts as inactive or inconclusive.
Experiments:
[1] = qHTS assay to identify small molecule antagonists of the retinoid acid receptor (RAR) signaling pathway - cell viability counter screen (AID 1159551); further: nearly all actives have a fitted effect of over 35% in size
Summary of the method: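 Retinol-stimulated (1 uM final) C3RL4 cells, compound 6 h, 37 C; readout CellTiter-Glo luminescence (ATP) after 30 min RT incubation.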

[2] = qHTS assay to identify small molecule antagonists of the retinoic acid receptor (RAR) signaling pathway (AID 1159552; further: nearly all actives have a fitted effect of over 50% in size)
Summary of the method: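 Readout: luciferase luminescence, 30 min post-reagent at RT. Setup: C3RL4 RARE reporter cells, compounds plus retinol 1 uM final, 6 hr incubation at 37 C and 5% CO2.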

[3] = qHTS assay to identify small molecule agonists of the retinoic acid receptor (RAR) signaling pathway (AID 1159553); further: potency means the concentration at half of the fitted maximal effect
Summary of the method: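 Reporter readout comes from luciferase under RARE control in C3RL4 cells; compound exposure lasts 6 hr at 37 C in 5% CO2, and luminescence is recorded following a 30 min room-temperature incubation with reagent.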

[4] = qHTS assay to identify small molecule antagonists of the estrogen related receptor (ERR) signaling pathway from Tox21 library - cell viability counter screen (AID 1224834); further: nearly all actives have a fitted effect of over 30% in size
Summary of the method: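 After 17.5 h of compound exposure at 37 C, ERR cells are incubated with CellTiter-Fluor for 30 min and fluorescence intensity serves as the viability measure.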

[5] = target: Luciferin 4-monooxygenase (Photinus pyralis) (UniProt P08659); assay: qHTS assay to identify small molecule inhibitors of firefly luciferase (AID 1224835); further: nearly all actives have a fitted effect of over 25% in size; further: potency means the concentration at half of the fitted maximal effect
Summary of the method: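 Biochemical qHTS: compounds run as interplate titrations against purified firefly enzyme, with D-luciferin and ATP each at its KM concentration. Light output recorded by CCD imaging.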

[6] = qHTS assay to identify small molecule agonists of the constitutive androstane receptor (CAR) signaling pathway - cell viability counter screen (AID 1224836); further: nearly all actives have a fitted effect of over 45% in size
Summary of the method: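 Compound titrations (15 concentrations) went onto HepG2-CYP2B6-hCAR cells 4 h after seeding, alongside PK11195 at a final 0.75 uM; a 23 h, 37 C/5% CO2 incubation preceded CellTiter-Fluor viability measurement.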

[7] = qHTS assay to identify small molecule antagonists of the constitutive androstane receptor (CAR) signaling pathway - cell viability counter screen (AID 1224837); further: nearly all actives have a fitted effect of over 45% in size
Summary of the method: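 Counter screen run in HepG2-CYP2B6-hCAR cells: 4 hr settle, compound titration (15 concentrations) with 50 nM CITCO, 23 hr at 37 C/5% CO2, CellTiter-Fluor fluorescence.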

[8] = target: Nuclear receptor subfamily 1 group I member 3 (Homo sapiens) (UniProt Q14994); assay: qHTS assay to identify small molecule antagonists of the constitutive androstane receptor (CAR) signaling pathway (AID 1224838);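 further: HepG2 cells stably expressing hCAR with CYP2B6 luciferase reporter stimulated by CITCO; nearly all actives have a fitted effect of over 40% in size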
Summary of the method: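 Cell line: HepG2 double-stable for hCAR and CYP2B6-2.2kb reporter. Agonist: CITCO, 50 nM final. Compounds: 15 concentrations, 24 h, 37 C. Detection: ONE-Glo luminescence.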

[9] = target: Nuclear receptor subfamily 1 group I member 3 (Homo sapiens) (UniProt Q14994); assay: qHTS assay to identify small molecule agonists of the constitutive androstane receptor (CAR) signaling pathway (AID 1224839);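 further: HepG2 cells stably carrying human CAR and a CYP2B6 luciferase reporter; nearly all actives have a fitted effect of over 15% in size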
Summary of the method: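 In this screen, CAR-driven CYP2B6 promoter activity is measured by luminescence in HepG2-CYP2B6-hCAR cells after 24 h with test compounds and 0.75 uM PK11195 (final concentration).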

[10] = qHTS assay to identify small molecule antagonists of the estrogen related receptor signaling pathway with the pleiotropic PPARgamma coactivator (PGC) from Tox21 10K library - cell viability counter screen (AID 1224840; active means well fitted cell-killing curve with a large enough effect in the repeat runs, not every such curve was filed as active; further: nearly all actives have a fitted effect of over 40% in size)
Summary of the method: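 Following seeding of 2,000 PGC/ERR cells/well and 6 hours' incubation, test compounds were delivered in DMSO. The plates then sat 17.5 hours at 37 C before a fluorogenic live-cell protease reagent (CellTiter-Fluor) was read after 30 min.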

[11] = qHTS assay to identify small molecule antagonists of the estrogen related receptor signaling pathway with the pleiotropic PPARgamma coactivator (PGC) from Tox21 10K library (AID 1224841; call rule not given here; further: actives are mostly falling curves and most rising ones were filed inactive; nearly all actives have a fitted effect of over 50% in size)
Summary of the method: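 qHTS antagonist format: PGC/ERR cells, 2k/well, compound in DMSO by pin transfer after 6 h attachment, 18 h treatment at 37 C, One-Glo luminescence read at 30 min.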

[12] = qHTS assay to identify small molecule agonists of the estrogen related receptor signaling pathway with the pleiotropic PPARgamma coactivator (PGC) from Tox21 10K library (AID 1224842); further: nearly all actives have a fitted effect of over 15% in size
Summary of the method: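 PGC/ERR reporter cell line, 2,000 cells per well, incubated 6 h at 37 C before 23 nL compound in DMSO was added. After 18 h at 37 C, One-Glo luminescence read following 30 min at room temperature.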

[13] = target: Thyrotropin receptor (Homo sapiens) (UniProt P16473); assay: qHTS assay to identify small molecule agonists of the thyroid stimulating hormone receptor (TSHR) signaling pathway (AID 1224843; calls by dose curve; further: nearly all actives have a fitted effect of over 45% in size)
Summary of the method: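 TSHR-HEK293 cells in agonist mode, 30 min room-temperature step, then cAMP measured by competitive HTRF (cAMP-d2 with anti-cAMP cryptate) after 1 h at room temperature. Tested at 15 concentrations in triplicate.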

[14] = qHTS assay to identify small molecule agonists of the hypoxia (HIF-1) signaling pathway (AID 1224846; active means well fitted activation curve with a large enough effect in the signal ratio in the repeat runs, not every such curve was filed as active; the % refers to the signal ratio)
Summary of the method: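 A low-serum medium (0.5% dialyzed FBS) holding 2,000 HRE-bla ME-180 cells per well is preincubated for 5 hrs, dosed with compounds by pintool, and kept a further 17 hrs at 37C, 5% CO2 before CCF4-AM FRET detection of beta-lactamase.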

[15] = qHTS assay to identify small molecule agonists of H2AX - cell viability counter screen (AID 1224847; calls by dose curve; further: top concentration of the series differs between compounds; nearly all actives have a fitted effect of over 30% in size)
Summary of the method: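 Read-out: CellTiter-Glo luminescence, 30 min RT. Cells: wild-type CHO-K1, 1000/well, 10% FBS, plated overnight at 37C. Treatment: 15 concentrations, 3 hr, 37C, 0.76% DMSO.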

[16] = qHTS assay to identify small molecule antagonists of the estrogen related receptor (ERR) signaling pathway from Tox21 library (AID 1224848); further: nearly all actives have a fitted effect of over 50% in size
Summary of the method: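 ERR reporter cell line (from NTP) seeded 2,000 cells/well, rested 6 h at 37 C/5% CO2, then pin-dosed with compounds in DMSO. After 18 h at 37 C, ONE-Glo added; luminescence read after 30 min at room temperature.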

[17] = qHTS assay to identify small molecule agonists of the estrogen related receptor (ERR) signaling pathway from Tox21 library (AID 1224849; calls by dose curve; further: nearly all actives have a fitted effect of over 15% in size); conditions: ERR reporter cell line, ONE-Glo luciferase, 18 h; at 92.4 µM (top of the series) unless noted
Summary of the method: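 Screening used an NTP-provided ERR luciferase cell line. Compounds in DMSO were added 6 h after seeding and left 18 h at 37 C before a 30 min ONE-Glo step and luminescence reading.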

[18] = qHTS RealTime-Glo MT Cell Viability Assay in HepG2 cells - 24 hour (AID 1224867); further: nearly all actives have a fitted effect of over 50% in size
Summary of the method: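 Real-time, nonlytic viability: 600 HepG2 cells/well mixed with NanoLuc enzyme plus prosubstrate; 5 h settle, compound (DMSO) added by pintool; luminescence monitored over 40 h at 37 C.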

[19] = qHTS assay to identify small molecule agonists of the hypoxia (HIF-1) signaling pathway - cell viability counter screen (AID 1224844; calls by dose curve; further: nearly all actives have a fitted effect of over 50% in size)
Summary of the method: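 Cells (HRE-bla ME-180, 2,000 per well) sat 5 hrs at 37C, got compound for 17 hrs, were read for CCF4-AM FRET, and were finally lysed with CellTiter-Glo for a 30 min room-temperature luminescence read.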

[20] = qHTS assay to identify small molecule agonists of H2AX (AID 1224845; active means well fitted activation curve with a large enough effect in the signal ratio in the repeat runs, not every such curve was filed as active; the % refers to the signal ratio)
Summary of the method: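 Wild-type CHO-K1 cells, plated overnight, exposed 3hr at 37C to 15 concentrations (0.76% DMSO final). Lysed, then HTRF anti-pH2AX (S139) cryptate and anti-H2AX-d2 antibodies, 24 hr room temperature; 665/620 nm emission read.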
On the % scale 0 is the no-effect control and ±100 the full control effect.

Sequence of Thyrotropin receptor (Homo sapiens) (P16473 whole entry, looked up): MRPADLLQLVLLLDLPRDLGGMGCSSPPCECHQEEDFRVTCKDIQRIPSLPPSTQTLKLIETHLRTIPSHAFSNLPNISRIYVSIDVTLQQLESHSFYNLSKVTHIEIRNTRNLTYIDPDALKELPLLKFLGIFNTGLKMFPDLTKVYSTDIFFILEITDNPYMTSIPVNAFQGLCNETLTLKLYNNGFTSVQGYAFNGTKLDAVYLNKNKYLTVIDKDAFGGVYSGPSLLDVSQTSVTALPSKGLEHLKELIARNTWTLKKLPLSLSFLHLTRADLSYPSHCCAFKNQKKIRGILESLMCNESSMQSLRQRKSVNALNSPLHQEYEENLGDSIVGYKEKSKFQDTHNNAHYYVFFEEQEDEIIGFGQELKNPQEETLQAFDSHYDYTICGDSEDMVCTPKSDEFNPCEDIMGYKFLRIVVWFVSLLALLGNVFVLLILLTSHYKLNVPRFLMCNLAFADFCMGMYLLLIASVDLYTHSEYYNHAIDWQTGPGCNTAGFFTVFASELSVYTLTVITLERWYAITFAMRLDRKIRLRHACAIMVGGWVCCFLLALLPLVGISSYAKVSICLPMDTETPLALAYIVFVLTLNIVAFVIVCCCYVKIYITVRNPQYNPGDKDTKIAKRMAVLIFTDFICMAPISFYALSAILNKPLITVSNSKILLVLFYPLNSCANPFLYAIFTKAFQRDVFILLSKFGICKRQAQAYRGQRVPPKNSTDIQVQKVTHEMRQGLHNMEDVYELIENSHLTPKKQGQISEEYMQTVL
Sequence of Luciferin 4-monooxygenase (Photinus pyralis) (P08659 whole entry, looked up): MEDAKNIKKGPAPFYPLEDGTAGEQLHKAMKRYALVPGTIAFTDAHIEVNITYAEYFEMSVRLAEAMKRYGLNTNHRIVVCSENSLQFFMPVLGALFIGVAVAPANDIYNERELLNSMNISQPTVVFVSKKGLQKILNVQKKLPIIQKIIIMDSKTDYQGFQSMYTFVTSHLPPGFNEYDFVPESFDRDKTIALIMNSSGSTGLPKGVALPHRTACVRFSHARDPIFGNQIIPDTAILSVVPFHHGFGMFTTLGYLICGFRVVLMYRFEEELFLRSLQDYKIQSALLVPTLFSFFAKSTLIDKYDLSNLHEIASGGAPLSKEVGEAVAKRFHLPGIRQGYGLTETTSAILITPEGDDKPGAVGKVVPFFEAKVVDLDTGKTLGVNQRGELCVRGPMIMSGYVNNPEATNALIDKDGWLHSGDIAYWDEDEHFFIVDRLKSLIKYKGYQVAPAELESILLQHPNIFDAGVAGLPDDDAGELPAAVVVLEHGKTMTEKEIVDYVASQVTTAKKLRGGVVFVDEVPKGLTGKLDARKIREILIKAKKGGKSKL
Sequence of Nuclear receptor subfamily 1 group I member 3 (Homo sapiens) (Q14994 whole entry, looked up): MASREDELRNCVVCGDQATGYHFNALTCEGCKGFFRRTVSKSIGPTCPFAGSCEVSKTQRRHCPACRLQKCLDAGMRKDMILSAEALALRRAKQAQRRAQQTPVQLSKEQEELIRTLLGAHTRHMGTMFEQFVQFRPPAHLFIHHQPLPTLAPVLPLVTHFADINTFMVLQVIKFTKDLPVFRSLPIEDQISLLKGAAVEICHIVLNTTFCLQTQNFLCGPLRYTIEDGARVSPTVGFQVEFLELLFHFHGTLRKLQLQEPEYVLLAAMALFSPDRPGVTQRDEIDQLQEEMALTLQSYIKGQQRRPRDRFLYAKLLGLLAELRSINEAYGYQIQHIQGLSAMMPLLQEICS

CC/C=C\CCOC(=O)c1ccccc1
active: Potency [3] 68.6 µM | Potency [5] 7.1 µM
inactive: outcome [1] | outcome [2] | outcome [4] | outcome [6] | outcome [7] | outcome [8] | Potency [9] | outcome [10] | Potency [11] | Potency [12] | Potency [13] | outcome [14] | outcome [15] | outcome [16] | activity change, positive = activation [17] 5.28% | outcome [18]

C=CCN(CC=C)CC=C
inactive: outcome [1] | outcome [2] | Potency [3] | outcome [4] | Potency [5] | outcome [6] | outcome [7] | outcome [8] | Potency [9] | outcome [10] | Potency [13] | outcome [19] | outcome [20] | outcome [14] | outcome [15] | outcome [18]

O=C1c2ccccc2C(=O)N1CO
inactive: outcome [1] | outcome [2] | Potency [3] | outcome [4] | Potency [5] | outcome [6] | outcome [7] | outcome [8] | Potency [9] | outcome [10] | Potency [13] | outcome [19] | outcome [20] | outcome [14] | outcome [15] | outcome [18]

O=C[C@@H](O)[C@H](O)[C@H](O)CO
inactive: outcome [1] | outcome [2] | Potency [3] | outcome [4] | Potency [5] | outcome [6] | outcome [7] | outcome [8] | Potency [9] | outcome [10] | Potency [13] | outcome [19] | outcome [20] | outcome [14] | outcome [15] | outcome [18]

OCCC(F)(F)C(F)(F)C(F)(F)C(F)(F)C(F)(F)C(F)(F)F
inactive: outcome [1] | outcome [2] | Potency [3] | outcome [4] | Potency [5] | outcome [6] | outcome [7] | outcome [8] | Potency [9] | outcome [10] | Potency [13] | outcome [19] | outcome [20] | outcome [14] | outcome [15] | outcome [18]

O=Cc1ccc(C(=O)O)cc1
inactive: outcome [1] | outcome [2] | Potency [3] | outcome [4] | Potency [5] | outcome [6] | outcome [7] | outcome [8] | Potency [9] | outcome [10] | Potency [13] | outcome [19] | outcome [20] | outcome [14] | outcome [15] | outcome [18]

CC(=O)Nc1ccc(OCCOCCOc2ccc(NC(C)=O)cc2)cc1
inactive: outcome [1] | outcome [2] | Potency [3] | outcome [4] | Potency [5] | outcome [6] | outcome [7] | outcome [8] | Potency [9] | outcome [10] | Potency [11] | Potency [12] | Potency [13] | outcome [19] | outcome [20] | outcome [14] | outcome [15] | activity change, positive = activation [17] -16.6% [at 42.5 µM] | outcome [18]

C/C=C/C(=O)CCCC
inactive: outcome [1] | outcome [2] | Potency [3] | outcome [4] | Potency [5] | outcome [6] | outcome [7] | outcome [8] | Potency [9] | outcome [10] | Potency [13] | outcome [19] | outcome [20] | outcome [14] | outcome [15] | outcome [18]

O=c1[nH]c(=O)c2cn[nH]c2[nH]1
inactive: outcome [1] | outcome [2] | Potency [3] | outcome [4] | Potency [5] | outcome [6] | outcome [7] | outcome [8] | Potency [9] | outcome [10] | Potency [11] | Potency [12] | outcome [19] | outcome [20] | outcome [14] | activity change, positive = activation [17] -22.5% | outcome [18]

COC(=O)c1ccc(NC(C)=O)cc1OC
inactive: outcome [1] | outcome [2] | Potency [3] | outcome [4] | Potency [5] | outcome [6] | outcome [7] | outcome [8] | Potency [9] | outcome [10] | Potency [13] | outcome [19] | outcome [20] | outcome [14] | outcome [15] | outcome [18]

CCOCCOCCOC(C)=O
inactive: outcome [1] | outcome [2] | Potency [3] | outcome [4] | Potency [5] | outcome [6] | outcome [7] | outcome [8] | Potency [9] | outcome [10] | Potency [13] | outcome [19] | outcome [20] | outcome [14] | outcome [15] | outcome [18]

C[C@@H](CN1CC(=O)NC(=O)C1)N1CC(=O)NC(=O)C1
inactive: outcome [1] | outcome [2] | Potency [3] | outcome [4] | Potency [5] | outcome [6] | outcome [7] | outcome [8] | Potency [9] | outcome [10] | Potency [11] | Potency [12] | outcome [19] | outcome [20] | outcome [14] | outcome [15] | outcome [16] | activity change, positive = activation [17] 3.58% [at 42.5 µM] | outcome [18]

CC(C)(C)OC(=O)c1ccccc1C(=O)O
inactive: outcome [1] | outcome [2] | Potency [3] | outcome [4] | Potency [5] | outcome [6] | outcome [7] | outcome [8] | Potency [9] | outcome [10] | Potency [13] | outcome [19] | outcome [20] | outcome [14] | outcome [15] | outcome [18]

COc1cc2nc(N3CCN(C(=O)C4CCCO4)CC3)nc(N)c2cc1OC (stereo unspecified)
active: Potency [5] 17.4 µM
inactive: outcome [1] | outcome [2] | Potency [3] | outcome [4] | outcome [6] | outcome [7] | outcome [8] | Potency [9] | outcome [10] | Potency [11] | Potency [12] | outcome [19] | outcome [20] | outcome [15] | outcome [16] | outcome [18]

Cc1ccccc1C#N
inactive: outcome [1] | outcome [2] | Potency [3] | outcome [4] | Potency [5] | outcome [6] | outcome [7] | outcome [8] | Potency [9] | outcome [10] | Potency [13] | outcome [19] | outcome [20] | outcome [14] | outcome [15] | outcome [18]

C=CCN1CCc2nc(N)sc2CC1
inactive: outcome [1] | outcome [2] | Potency [3] | outcome [4] | Potency [5] | outcome [6] | outcome [7] | outcome [8] | Potency [9] | outcome [10] | Potency [13] | outcome [19] | outcome [20] | outcome [14] | outcome [15] | outcome [18]
